Data published in PubChem BioAssay AID485360 (National Center for Advancing Translational Sciences (NCATS), 2010).
The whole screen tested about 230,000 compounds, of which about 1,500 (0.65%) were called active. Where a call stands in place of a potency, no number is given. Inconclusive results (about 3%) are left out. The sample holds actives, similar compounds and a random draw of the others, so the mix is not that of the screen. A number with no mark means an inactive call. The call rests on the fitted dose curve; in most records, active means well fitted inhibition curve with a large enough effect; inconclusive means small, poorly fitted or top-dose-only effect; inactive means no such curve, though single readings can be large or run the other way.

target: Lethal(3)malignant brain tumor-like protein 1 (Homo sapiens) (UniProt Q9Y468); assay: qHTS Assay for the Inhibitors of L3MBTL1; details: AlphaScreen L3MBTL1–H3K9me1 peptide binding; series mostly up to 57.1 µM; further: nearly all actives have a fitted effect of over 60% in size
Procedure, shortened: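 Displacement of a biotinylated histone H3(1-15) peptide monomethylated at Lys9 (75 nM) from L3MBTL1 (50 nM) was measured by AlphaScreen after a 30 min room-temperature compound incubation; cefsulodin titration served as intraplate control.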
Potency means the concentration at half of the fitted maximal effect.

Sequence of Lethal(3)malignant brain tumor-like protein 1 (Homo sapiens) (Q9Y468 whole entry, looked up): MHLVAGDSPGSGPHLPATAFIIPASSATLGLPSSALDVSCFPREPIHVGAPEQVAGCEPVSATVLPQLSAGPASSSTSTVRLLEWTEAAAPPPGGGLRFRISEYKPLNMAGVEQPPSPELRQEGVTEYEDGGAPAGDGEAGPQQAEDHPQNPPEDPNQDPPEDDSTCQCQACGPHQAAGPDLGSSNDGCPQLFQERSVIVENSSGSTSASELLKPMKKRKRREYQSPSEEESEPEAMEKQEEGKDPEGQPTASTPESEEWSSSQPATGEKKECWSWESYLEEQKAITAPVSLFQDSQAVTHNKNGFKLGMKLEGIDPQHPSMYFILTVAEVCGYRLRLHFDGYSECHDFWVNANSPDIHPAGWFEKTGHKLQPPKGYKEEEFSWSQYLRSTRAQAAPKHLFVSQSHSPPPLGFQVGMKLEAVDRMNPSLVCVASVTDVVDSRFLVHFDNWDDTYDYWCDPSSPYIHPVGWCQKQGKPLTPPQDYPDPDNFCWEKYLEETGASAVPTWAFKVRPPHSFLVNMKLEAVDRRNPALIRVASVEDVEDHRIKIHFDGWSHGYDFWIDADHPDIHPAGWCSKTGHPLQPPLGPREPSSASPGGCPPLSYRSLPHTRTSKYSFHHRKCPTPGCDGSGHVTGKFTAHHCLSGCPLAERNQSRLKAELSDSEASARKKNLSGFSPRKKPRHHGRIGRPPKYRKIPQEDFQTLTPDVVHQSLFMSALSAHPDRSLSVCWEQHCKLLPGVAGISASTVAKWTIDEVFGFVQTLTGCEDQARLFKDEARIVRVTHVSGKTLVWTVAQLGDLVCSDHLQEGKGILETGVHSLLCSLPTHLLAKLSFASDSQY

| SMILES | Potency | activity, negative = inhibition |
| --- | --- | --- |
| Cc1c(OC(C)C(=O)NCC2CCC(C(=O)O)CC2)ccc2c1oc(=O)c1ccccc12 (centres undefined) | inactive |  |
| CC(=O)C[C@H](O)CC(=O)[C@@H]1OC(=O)[C@@H](C)C/C=C\Cc2ccccc21 | inactive |  |
| Cc1ccccc1NC(=S)NC(=O)Cc1ccc(Cl)cc1 | inactive |  |
| N#CCN(C(=O)COC(=O)C1CC2CCCC(C1)C2=O)c1ccccc1 (centres undefined) | inactive |  |
| O=C(O)c1cccc(N2C(=O)Nc3ccccc3N2O)c1 | inactive |  |
| COc1ccccc1Nc1nc(N)nc(CN(C)C2CCCCC2)n1 | 15.8 µM (active) |  |
| Cc1cccc(-n2ncc3c(=O)[nH]c(SCC(=O)Nc4cc(C)on4)nc32)c1 | inactive |  |
| CCOC(=O)c1cn[nH]c1NC(=S)Nc1ccccc1 | inactive |  |
| CC(C)(C)OC(=O)NCCCCCNC(=O)c1nc[nH]c1C(=O)NCc1ccccc1 | inactive |  |
| CCCNC(=O)CCn1cc(-c2ccc(OC)cc2)nc1CCN | inactive |  |
| COc1ccc(NC(=O)Nc2cccc3cccnc23)cc1 | inactive |  |
| Cc1cc([N+](=O)[O-])ccc1NC1CCCC1 | inactive |  |
| Cc1ccc(NC(=O)CCNC(=O)c2ccc([N+](=O)[O-])cc2)cc1S(=O)(=O)N1CCOCC1 | inactive |  |
| O=C1CCCC(O)=C1N=Nc1ccc(S(=O)(=O)N2CCOCC2)cc1 | inactive |  |
| COc1ccc2c(C(=O)c3ccc(C)cc3)n(CCC(N)=O)[n+]([O-])c2c1 | inactive |  |
| O=[N+]([O-])c1ccc2c(c1)Nc1nc3ccccc3nc1N2 | inactive |  |
| CCOC(=O)/C=c1\s/c(=C\c2ccccc2OC)c(=O)n1CC(=O)N1CCOCC1 | inactive |  |
| COc1ccc(-c2nnc(SC(C)C(=O)NC3CC3)o2)cc1 (centres undefined) | inactive |  |
| COc1ccccc1C(CNC(=O)c1cccc(S(=O)(=O)Nc2ccc(F)cc2)c1)N(C)C (centres undefined) | inactive |  |
| Oc1ccc2ccccc2c1N=Nc1nccs1 | 3.98 µM (active) |  |
| CCCCOC(=O)Nc1nnc(CC(=O)NCc2ccccc2)s1 | inactive |  |
| COc1ccc(NC(=O)Nc2ccc3nsnc3c2)cc1 | inactive |  |
| Cc1c(NS(=O)(=O)c2ccc(NC3CCCC3)c([N+](=O)[O-])c2)c(=O)n(-c2ccccc2)n1C | inactive |  |
| O=C(COc1coc(CN2CCN(c3ccccc3)CC2)cc1=O)N1CCc2ccccc21 | inactive |  |
| O=C(CCC1CCCCC1)Nc1cc(C(F)(F)F)ccc1N1CCOCC1 | inactive |  |
| CC(C)Cn1c(SCC(=O)Nc2ccc(Cl)cc2F)nc(O)cc1=O | inactive |  |
| CCOc1ccc(C(=O)Nc2ccncc2)cc1 | inactive |  |

| SMILES | Potency | activity, negative = inhibition |
| --- | --- | --- |
| CC(=O)N(O)CCCCCNC(=O)CCC(=O)N(O)CCCCCNC(=O)CCC(=O)N(O)CCCCCNC(=O)CCC(=O)O | inactive |  |
| COc1ccc(OCCCC(=O)Nc2cccc(S(=O)(=O)N3CCCCCC3)c2)cc1 | inactive |  |
| Clc1ccccc1CSc1nnc(-c2ccco2)c(-c2ccco2)n1 | 8.91 µM (active) |  |
| CN(C)c1ccc(Nc2c3c4c(cccc4n(C)c2=O)C(=O)c2ccccc2-3)cc1 | 7.94 µM (active) |  |
| O=C(NCCC1CCCCN1S(=O)(=O)c1ccccc1)C(=O)NCC1CCCO1 (centres undefined) | inactive |  |
| COC(=O)c1ccc(CNC(=O)c2ccc(S(=O)(=O)N3CCCCCC3)cc2)cc1 | inactive |  |
| O=C(COC(=O)c1cccnc1Cl)NC12CC3CC(CC(C3)C1)C2 | inactive |  |
| COc1ccc(C(=O)CSc2nnc(COc3ccccc3)n2Cc2ccco2)cc1 | inactive |  |
| Cc1cc([N+](=O)[O-])ccc1NC(=O)c1ccc(NC(=O)C(C)C)cc1 |  | -0.242% [at 11.4 µM] |
| CC1(C)Cc2c(C#N)c(SCc3nc4ccccc4[nH]3)nc(N3CCOCC3)c2CO1 | inactive |  |
| CCn1c(=S)[nH]c2cc(S(=O)(=O)N3CCOCC3)ccc21 | inactive |  |
| Cc1cc(C(=O)N/N=C/c2cc([N+](=O)[O-])cc(C)c2O)n[nH]1 | 22.4 µM (active) |  |
| CCOc1ccc(NC(=O)CCC(=O)N/N=C/c2ccc([N+](=O)[O-])s2)cc1 | inactive |  |
| COc1ccc(Cc2nnc(NC(=O)Cc3cccs3)s2)cc1 | 4.47 µM (active) |  |
| CC(=O)Nc1ccc(C(=O)Nc2cccc(S(=O)(=O)NC3=NCCC3)c2)cc1 | inactive |  |
| CC(NC(=O)c1ccccc1C(=O)O)c1ccc(-n2ccnc2)cc1 (centres undefined) | inactive |  |
| Cc1cc(C)c2nc(-c3ccco3)cc(C(=O)O)c2c1 | 3.16 µM (active) |  |
| CC(C)c1ccc(Nc2ncccc2C#N)cc1 | inactive |  |
| CC1(c2ccccc2)NC(=O)N(CC(=O)N2CC(=O)Nc3ccccc32)C1=O (centres undefined) | inactive |  |
| CCNC(=O)N(CC)C[C@H]1N[C@@](CC)(C(=O)OC)[C@H]2C(=O)N(Cc3ccccc3)C(=O)[C@@H]12 | inactive |  |
| O=c1[nH]c(N2CCOCC2)nc2ccccc12 | inactive |  |
| C=C1c2c(Cl)ccc(O)c2C(O)=C2C(=O)[C@]3(O)C(O)=C(C(N)=O)C(=O)[C@@H](N(C)C)[C@@H]3[C@@H](O)C12 (some centres undefined) | 0.447 µM (active) |  |
| CCCCN1C(=O)C(C)=C(C)C1OCCc1ccc(OC)c(OC)c1 (centres undefined) |  | 0.955% [at 2.29 µM] |
| Oc1ccc(N=Nc2nccs2)c(O)c1 | 25.1 µM (active) |  |
| O=S(=O)(c1ccccc1)N1CCC(c2ccccc2)CC1 | inactive |  |
| CCCCC[C@@H]1C=C(C(=O)O)[C@H](c2ccc(C#N)cc2)N1S(=O)(=O)c1ccc(C)cc1 | inactive |  |
| CCOC(=O)C(Cc1ccc(N)cc1)N1C(=O)c2ccccc2C1=O (centres undefined) | inactive |  |
